TDP-43 yeast inh = qHTS of TDP-43 Inhibitors; AID 652104, 2013; TDP-43 expressing yeast growth rescue, BacTiter-Glo, 24 h; 410,000 compounds, 1.8% hits; Potency, µM (doses to about 46.1 µM), without a hit: top-dose growth rescue (activation), usual class: activators; further: % of control where 0% means no effect; nearly all actives have a fitted effect of over 50% in size
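Readout is BacTiter-Glo luminescence of cell growth, so inhibitors register as activators. TDP-43-expressing yeast at OD600=0.02 in galactose medium, after raffinose pregrowth to mid-log, were incubated with compound for 24 hr at 30 deg C.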
aSyn rescue = qHTS of alpha-syn Inhibitors; Yeast expressing alpha-synuclein, growth rescue, BacTiter-Glo, 24 h; Potency, µM (series often up to 46.1 µM), for inactives: at the highest dose growth rescue (activation), usual class: activators; 370,000 compounds, 0.14% hits; AID 652106, 2013; further: % of control where 0% means no effect; nearly all actives have a fitted effect of over 65% in size
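Readout is rescue of growth in alpha-synuclein-expressing yeast, so inhibitors of toxicity appear as activators. Growth after 24 hr at 30 deg C in galactose medium is quantified by luminescence.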
MBNL1 CUG block = qHTS Assay for Inhibitors of MBNL1-poly(CUG) RNA binding; Muscleblind-like protein 1 (Homo sapiens), Q9NR56; TR-FRET MBNL1-His/biotin-(CUG)12 binding, 665/545 ratio; Potency, µM (doses to about 57.5 µM), without a hit: at the highest dose activity change, negative = inhibition, most hits filed as inhibitors; 280,000 compounds, 0.036% hits; AID 2675, 2010; active means well fitted inhibition curve with a large enough effect in the signal ratio, with a control signal flat, not every such curve was filed as active; inconclusive means small, poorly fitted or top-dose-only effect, or effect the other way, or a change in a side signal; inactive means no such curve, though single readings can be large or run the other way; the % refers to the signal ratio; further: on the % scale 0 is the no-effect control and ±100 the full control effect
Target sequence (Q9NR56 whole entry, looked up): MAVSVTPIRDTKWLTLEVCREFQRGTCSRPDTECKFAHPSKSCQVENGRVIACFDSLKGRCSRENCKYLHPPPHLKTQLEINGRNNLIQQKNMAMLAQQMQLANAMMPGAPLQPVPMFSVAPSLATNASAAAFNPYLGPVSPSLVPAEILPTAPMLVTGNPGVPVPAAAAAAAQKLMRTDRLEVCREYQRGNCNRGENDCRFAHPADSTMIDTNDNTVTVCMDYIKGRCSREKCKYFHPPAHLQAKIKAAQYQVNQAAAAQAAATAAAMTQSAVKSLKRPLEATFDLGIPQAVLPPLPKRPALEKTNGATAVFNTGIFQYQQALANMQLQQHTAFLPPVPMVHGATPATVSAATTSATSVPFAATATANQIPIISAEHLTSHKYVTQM
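His-tagged MBNL1 binding to biotinylated (CUG)12 RNA was measured by TR-FRET using terbium anti-His antibody (0.055 ng/ul final) and streptavidin-XL665 (5 nM final). Compounds were titrated 92 nM to 58 uM; 60 min at room temperature.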
FUS suppressor = qHTS for Suppressors of FUS Proteinopathy: Primary screen using FUS-linked yeast assay; AID 1347120, 2019; 390,000 compounds, 0.24% hits; Potency, µM (series often up to 76.6 µM), most hits filed as activators; S. cerevisiae FUS-expressing, growth rescue, OD600, 24 h;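 further: plate controls were DMSO vehicle for no effect and reference control for full effect; nearly all actives have a fitted effect of over 55% in size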
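Yeast FUS proteinopathy model; galactose-induced FUS (2%), starting OD 0.005. Cpds in dilution series, 24hr, 30C, 99% humidity. Abs 600 nm growth. Pos ctrl CP55940 (top 92uM final); neg ctrl DMSO.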
GRP78 ERSR act = qHTS for Inducers of the Endoplasmic Reticulum Stress Response (ERSR) in Human Glioma: qHTS; U87-MG GRP78 promoter luciferase reporter, 16 h; Potency, µM, inactives show at the highest dose activation, actives largely listed as activators; 420,000 compounds, 0.02% hits; AID 602332, 2012; further: series mostly up to about 76 µM; % of control where 0% means no effect; nearly all actives have a fitted effect of over 35% in size
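Stably transfected U87-MG human glioma cells carrying a GRP78-based luminescent sensor were seeded at 1000 cells/well, pin-dosed with compounds and incubated 16 h. Luciferase reagent was then added, and end-point luminescence was read after 10 min at room temperature.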
Abeta rescue = qHTS for compounds that reverse cellular toxicity of Amyloid beta (A-beta) peptide in yeast: Primary Screen; 410,000 compounds, 0.063% hits; Potency, µM (doses to about 46.1 µM), actives largely listed as activators; yeast expressing A-beta42, growth rescue, OD600, 48 h; response scale: 0% DMSO, 100% iron-clioquinol control; further: nearly all actives have a fitted effect of over 55% in size
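Growth rescue measured by 600 nm absorbance after 48 h yeast culture at 30 C with compound. Values normalized between DMSO and an equimolar ferric chloride plus clioquinol control.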
* = called active by the depositor; i = inactive; ? = inconclusive; / = no result given. Only some compounds are listed: those with a hit (about 2% of all), similar ones and a draw of the others. Unless noted, the call rests on the fitted dose curve; in most records, active means well fitted curve in the direction sought with a large enough effect; inconclusive means small, poorly fitted or top-dose-only effect, or another doubt; inactive means no such curve, though single readings can be large; an effect the other way counts as inactive or inconclusive. Potency means the concentration at half of the fitted maximal effect.

SMILES	TDP-43 yeast inh	aSyn rescue	MBNL1 CUG block	FUS suppressor	GRP78 ERSR act	Abeta rescue
CC12CCC3C(CCC4CC(=O)C(C(O)C(F)(F)F)CC43C)C1CCC2O (centres undefined)	14.1µM*	14.0%	/	i	-2.0%	i
Cc1c(CCC(=O)N2CCCCC2)c(=O)oc2cc3occ(C(C)(C)C)c3cc12	?	/	/	i	-2.6%	i
CC1OC(O[C@H]2C[C@@H](O)[C@]3(CO)[C@H]4[C@H](O)C[C@]5(C)[C@@H](C6=CC(=O)OC6)CC[C@]5(O)[C@@H]4CC[C@]3(O)C2)C(O)C(O)C1O (some centres undefined)	/	0.5%	/	/	-6.8%	/
Cc1ccccc1-n1c(/C=C/c2ccc(N(C)C)cc2)nc2ccccc2c1=O	?	-4.6%	/	i	-2.2%	i
CC(O)CN1CCN(CC(=O)[O-])CCN(CC(=O)[O-])CCN(CC(=O)[O-])CC1.[Gd+3] (centres undefined)	/	/	/	/	-3.6%	/
CCCCCNC(=O)C(c1ccncc1)n1c(=O)c(-c2cc3ccccc3[nH]2)nc2ccccc21 (centres undefined)	?	11.0%	/	i	/	?
COC(=O)C1=C(c2ccc(OC(F)(F)F)cc2)C[C@@H]2CC[C@H]1N2C(=O)NCCOc1ccccc1Cl	28.2µM*	10.3%	/	?	-2.8%	i
Oc1ccc2c3c1OC1C(O)C=CC4[C@@H](C2)NCC[C@]314 (some centres undefined)	/	/	/	/	-0.6%	/
O=C(c1ccco1)c1cn(Cc2ccc(Cl)cc2)c2ccccc12	12.6µM*	13.6%	8.1%	i	-3.5%	?
O=C1NC(=O)C2(Cc3ccccc3N3CCCC32)C(=O)N1c1ccccc1 (centres undefined)	3.1%	-3.1%	11.1%	?	-1.5%	i
COc1cc2c(c3oc4cccc(O)c4c(=O)c13)[C@@H]1C=CO[C@@H]1O2	/	/	/	i	/	/
Cc1ccccc1-n1c(/C=C/c2c(C)[nH]c3ccccc23)nc2ccccc2c1=O	15.8µM*	/	/	i	-3.0%	i
Cc1cc(C(=O)OCC(=O)Nc2ccc(F)cc2)c(C)n1C1CC1	35.5µM*	28.7%	/	/	-4.5%	i
ClC1=C(Cl)[C@]2(Cl)[C@@H]3[C@@H]4C[C@@H]([C@H]5O[C@@H]45)[C@@H]3[C@@]1(Cl)C2(Cl)Cl	/	/	/	/	-4.1%	/
CCOc1ccc(C2CC(c3c(O)n(C)c(=O)n(C)c3=O)=NN2)cc1 (centres undefined)	0.0%	-0.4%	/	?	1.9%	i
COc1ccc(C2CC(c3c(O)n(CCc4ccccc4)c(=O)[nH]c3=O)=NN2)cc1OC (centres undefined)	-1.5%	-8.7%	-2.1%	22.4µM*	-3.6%	i
O=C(N/N=C/c1c(O)n(Cc2ccc(F)cc2)c(=O)[nH]c1=O)c1ccccc1	26.7%	0.1%	/	i	4.7%	i
Cc1cccc(-c2nc(CN3C(=O)CN=C(c4ccccc4)c4ccccc43)c(C)o2)c1	35.5µM*	/	/	i	-1.4%	i
C=Cc1cc(OC)c2c(c1)c(=O)oc1c2cc(OC)c2c(O)ccc(C3OC(C)C(O)C(C)(O)C3O)c21 (centres undefined)	14.1µM*	0.631µM*	/	/	-6.9%	i
COC(=O)C1=C(c2ccc(Cl)c(C(F)(F)F)c2)C[C@@H]2CC[C@H]1N2C(=O)NCCOc1ccccc1	22.4µM*	1.5%	/	22.4µM*	2.4%	i
Cc1ccccc1-n1c(-c2ccc([N+](=O)[O-])cc2)nc2ccccc2c1=O	?	20µM*	?	i	-3.4%	i
COC(=O)C1=C(c2ccc3ccccc3c2)C[C@@H]2CC[C@H]1N2C(=O)NCc1ccco1	37.5%	22.6%	/	i	5.7%	i
Cc1ccc(Cl)cc1N1CCN(c2ncnc3c2nc2n3CCCC2)CC1	14.1µM*	/	/	i	-4.3%	i

Screens: PubChem BioAssay, National Center for Advancing Translational Sciences (NCATS)
